# Experimental data from paper PMC11062922 (Nature Chemical Biology, 2023).
# Read-outs that look alike come from different tables or passages of the source.
# Legend:
# Parameters in all cases: species or system human, MV4-11 + K-562 + COLO205 + SK-N-BE2 + OVCAR-8
# [1] = test system: CSNK1A1; conditions: read-out: apparent Kd, n = 1
# [2] = test system: CSNK1D; conditions: read-out: apparent Kd, compound concentrations: 100 nM and 1000 nM (sheet 'Samples'), n = 1
# [3] = test system: FER; conditions: read-out: apparent Kd; compound concentrations: 100 nM and 1000 nM (sheet 'Samples'), CATDS: 5.4218087868892397E-3; n = 1
# [4] = test system: MAPK8; conditions: read-out: apparent Kd, n = 1
# [5] = test system: MARK2; conditions: read-out: apparent Kd, n = 1
# [6] = test system: PIK3CD; conditions: read-out: apparent Kd; compound concentrations: 100 nM and 1000 nM (sheet 'Samples'), CATDS: 4.6666042012861897E-2; n = 1
# [7] = test system: PKN2; conditions: read-out: apparent Kd, n = 1
# [8] = test system: PRKACA; conditions: read-out: apparent Kd, compound concentrations: 100 nM and 1000 nM (sheet 'Samples'), n = 1
# [9] = test system: PRKACB; conditions: read-out: apparent Kd, compound concentrations: 100 nM and 1000 nM (sheet 'Samples'), n = 1
# [10] = test system: PRKCA; conditions: read-out: apparent Kd, n = 1
# [11] = test system: PRKCQ; conditions: read-out: apparent Kd; compound concentrations: 100 nM and 1000 nM (sheet 'Samples'), CATDS: 3.4517086035176399E-3; n = 1
# [12] = test system: ROCK2; conditions: read-out: apparent Kd, n = 1
# [13] = test system: RPS6KB1; conditions: read-out: apparent Kd, n = 1
# [14] = test system: STK16; conditions: read-out: apparent Kd, n = 1
# [15] = test system: STK3; conditions: read-out: apparent Kd, n = 1
# [16] = test system: MAPK10; conditions: read-out: apparent Kd; compound concentrations: 100 nM and 1000 nM (sheet 'Samples'), CATDS: 5.7634861461912698E-2; n = 1
# [17] = test system: TNIK; conditions: read-out: apparent Kd, compound concentrations: 100 nM and 1000 nM (sheet 'Samples'), n = 1
# [18] = compound concentrations:100 nM and 1000 nM (sheet 'Samples')
smiles,measurement,setting,value
Cn1ncc2c(N)ncnc21 [SKF-18267],potency estimated from few doses,"[1]; compound concentrations: 100 nM and 1000 nM (sheet 'Samples'), CATDS: 5.1324512690416697E-3",773 nM
same,potency estimated from few doses,[2]; CATDS: 5.3650887558765398E-3,710 nM
same,potency estimated from few doses,[3],697 nM
same,potency estimated from few doses,"[4]; compound concentrations: 100 nM and 1000 nM (sheet 'Samples'), CATDS: 3.9571355950897801E-3",1370 nM
same,potency estimated from few doses,"[5]; compound concentrations: 100 nM and 1000 nM (sheet 'Samples'), CATDS: 3.8405596428901902E-3",1490 nM
same,potency estimated from few doses,[6],40.8 nM
same,potency estimated from few doses,"[7]; compound concentrations: 100 nM and 1000 nM (sheet 'Samples'), CATDS: 4.0047157593236004E-3",1330 nM
same,potency estimated from few doses,[8]; CATDS: 3.8266361716822101E-3,1500 nM
same,potency estimated from few doses,[9]; CATDS: 4.8946075790836903E-3,850 nM
same,potency estimated from few doses,"[10]; compound concentrations: 100 nM and 1000 nM (sheet 'Samples'), CATDS: 3.58231732022705E-3",1810 nM
same,potency estimated from few doses,[11],2030 nM
same,potency estimated from few doses,"[12]; compound concentrations: 100 nM and 1000 nM (sheet 'Samples'), CATDS: 4.7820751865343299E-3",891 nM
same,potency estimated from few doses,"[13]; compound concentrations: 100 nM and 1000 nM (sheet 'Samples'), CATDS: 4.5805386510862304E-3",976 nM
same,potency estimated from few doses,"[14]; compound concentrations: 100 nM and 1000 nM (sheet 'Samples'), CATDS: 4.0331507933998702E-3",1310 nM
same,potency estimated from few doses,"[15]; compound concentrations: 100 nM and 1000 nM (sheet 'Samples'), CATDS: 4.2986396089691199E-3",1120 nM
Cl.Cl.NCC(C(=O)Nc1cc(Br)c(-c2ccnc3[nH]ccc23)s1)c1ccccc1.NCC(C(=O)Nc1cc(Br)c(-c2ccnc3[nH]ccc23)s1)c1ccccc1 (stereo not shown) [GSK1269851A],potency estimated from few doses,[12]; [18],1330 nM
Cc1cccc(Nc2nc(N[C@H]3CCCC[C@H]3N)ncc2C(N)=O)c1.Cl [GSK986310C],potency estimated from few doses,[10]; [18],1130 nM
COc1cccc2c(-c3ccncc3)c(-c3ccc(F)cc3)nn12 [GW468513X],potency estimated from few doses,"[1]; compound concentrations: 100 nM and 1000 nM (sheet 'Samples'), CATDS: 4.67055815056669E-2",666 nM
same,potency estimated from few doses,[2]; CATDS: 0.14597424406190301,52 nM
same,potency estimated from few doses,[16],346 nM
same,potency estimated from few doses,"[4]; compound concentrations: 100 nM and 1000 nM (sheet 'Samples'), CATDS: 3.7375924419407701E-2",1750 nM
CCn1c(-c2nonc2N)nc2c(-c3ccccc3)ncc(OCCCN)c21.CCn1c(-c2nonc2N)nc2c(-c3ccccc3)ncc(OCCCN)c21.O=C(O)C(F)(F)F.O=C(O)C(F)(F)F [GSK260205A],potency estimated from few doses,[2]; CATDS: 4.20751700104477E-2,469 nM
same,potency estimated from few doses,[8]; CATDS: 2.90938755589953E-2,1480 nM
same,potency estimated from few doses,[9]; CATDS: 3.9372517693277299E-2,557 nM
same,potency estimated from few doses,[17]; CATDS: 3.2855545776320001E-2,950 nM
Fc1ccc(-c2c(-c3ccncc3)[nH]c3cccnc23)cc1 [RO1153853-000],potency estimated from few doses,[2]; CATDS: 0.18196610661617901,99.4 nM
CNC(=O)c1ccccc1Nc1nc(Nc2ccc(N3CCOCC3)cc2)ncc1Cl.Cl [GSK1576028A],potency estimated from few doses,[4]; [18],88.4 nM
same,potency estimated from few doses,[14]; [18],1770 nM
same,potency estimated from few doses,[15]; [18],1270 nM
NCCNS(=O)(=O)c1ccc(-c2ccnc3[nH]ccc23)cc1 [GSK977617A],potency estimated from few doses,[7]; [18],1190 nM
same,potency estimated from few doses,[10]; [18],1270 nM
same,potency estimated from few doses,[12]; [18],97.3 nM
Cc1cccc2c(-c3ccncn3)c(-c3ccc(F)cc3)nn12 [GW515532X],potency estimated from few doses,[2]; CATDS: 0.213897093745788,1920 nM
O=C1NC(=O)C(N2CCc3ccccc32)=C1c1ccccc1Cl [SB-373598],potency estimated from few doses,[5]; [18],1350 nM
CC(C)N1CCC(n2cnc(-c3ccc(F)cc3)c2-c2ccnc(N)n2)CC1 [SB-223132],potency estimated from few doses,[1]; [18],158 nM
same,potency estimated from few doses,[5]; [18],1570 nM
CN1C[C@@H]2Cn3c(c(C4=C(c5cn(C)c6ccccc56)C(=O)NC4=O)c4ccccc43)C[C@H]2C1.Cl [RO0320234-001],potency estimated from few doses,[13]; [18],86.4 nM
CCn1c(-c2nonc2N)nc2c(C#CC(C)(C)O)nc(OC[C@@H](N)c3ccccc3)cc21 [GSK938890A],potency estimated from few doses,[8]; CATDS: 0.21319960399835,22.6 nM
same,potency estimated from few doses,[9]; CATDS: 0.177486762785802,30.8 nM
same,potency estimated from few doses,"[12]; compound concentrations: 100 nM and 1000 nM (sheet 'Samples'), CATDS: 5.36427183140821E-2",1160 nM
CCn1c(-c2nonc2N)nc2c(C#CC(C)(C)O)nc(OCCN)cc21.CCn1c(-c2nonc2N)nc2c(C#CC(C)(C)O)nc(OCCN)cc21.Cl.Cl [GSK902056A],potency estimated from few doses,[7]; [18],581 nM
CCn1c(-c2nonc2N)nc2c(C#CCN)ncc(OCCCN)c21.O=C(O)C(F)(F)F [GSK561866B],potency estimated from few doses,"[7]; compound concentrations: 100 nM and 1000 nM (sheet 'Samples'), CATDS: 7.8850535448236003E-2",1510 nM
same,potency estimated from few doses,"[12]; compound concentrations: 100 nM and 1000 nM (sheet 'Samples'), CATDS: 8.7160231406383598E-2",858 nM
same,potency estimated from few doses,"[13]; compound concentrations: 100 nM and 1000 nM (sheet 'Samples'), CATDS: 9.0745453411211097E-2",699 nM
CCOc1nccc2c1nc(-c1nonc1N)n2CC [SB-737198],potency estimated from few doses,"[7]; compound concentrations: 100 nM and 1000 nM (sheet 'Samples'), CATDS: 0.50424526517456403",231 nM
same,potency estimated from few doses,"[13]; compound concentrations: 100 nM and 1000 nM (sheet 'Samples'), CATDS: 0.20646016989107699",1320 nM
CNCC#Cc1c(F)ccc2c1/C(=C/c1[nH]ccc1OC)C(=O)N2.Cl [RO0281601-001],potency estimated from few doses,"[14]; compound concentrations: 100 nM and 1000 nM (sheet 'Samples'), CATDS: 2.5135483463970699E-2",1180 nM
same,potency estimated from few doses,"[15]; compound concentrations: 100 nM and 1000 nM (sheet 'Samples'), CATDS: 2.2839730138462501E-2",1650 nM
same,potency estimated from few doses,[17]; CATDS: 2.1303462940689799E-2,2180 nM
